Test results reported in PubChem BioAssay (NCI).
The panel holds about 83,000 compounds, 20% with a hit somewhere; the sample as a whole holds those more often.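 Testing used 96-well plates and a 48-hour single-concentration exposure. Example: -40 means 40% of the starting cells died.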 Values without a mark were called inactive. Active and inactive are the calls of the source. The calls were made as follows: active = growth percent below 10; inactive = the rest.

How the values were obtained:
Experiment in all cases: NCI-60 one-dose screen, 48 h (100 = growth as untreated, 0 = no growth, -100 = all killed)
Conditions in all cases: 10 µM unless noted
[1] = system: NCI-H23 lung
[2] = system: NCI-H226 lung
[3] = system: NCI-H322M lung
[4] = system: HOP-62 NSCLC
[5] = system: NCI-H460 lung
[6] = system: HOP-92 NSCLC
[7] = system: NCI-H522 lung
[8] = system: A549/ATCC NSCLC
[9] = system: 786-0 renal
[10] = system: COLO 205 colon
[11] = system: DU-145 prostate
[12] = system: K-562 leukemia
[13] = system: MALME-3M melanoma
[14] = system: MDA-MB-231 breast
[15] = system: RXF 393 renal
[16] = system: SF-268 CNS
[17] = system: SF-295 CNS
[18] = system: SF-539 CNS
[19] = system: UACC-257 melanoma
[20] = system: M14 melanoma

| SMILES | growth [1] | growth [2] | growth [3] | growth [4] | growth [5] | growth [6] | growth [7] | growth [8] | growth [9] | growth [10] | growth [11] | growth [12] | growth [13] | growth [14] | growth [15] | growth [16] | growth [17] | growth [18] | growth [19] | growth [20] |
| --- | --- | --- | --- | --- | --- | --- | --- | --- | --- | --- | --- | --- | --- | --- | --- | --- | --- | --- | --- | --- |
| CCOC(=O)c1c(NC(=O)c2ccc(C(C)C)cc2)sc2c(CN(C)C)c(O)ccc12 | 82.2% | 85.2% | 79.2% | 89.9% | 6.2% (active) | 69.5% | 97.2% | 77% | -50.5% (active) | -24.5% (active) | 78.2% | -31.3% (active) | -45.5% (active) | 58.4% | 44.2% | 91.4% | 4.37% (active) | 75% | 67.3% | -64% (active) |
| COCCn1c(-c2csc(-c3cn(C)c4ccc(OC)cc34)n2)cc2cccnc21 | 63.8% | 81.3% | 82.4% | 60.9% | 21.7% | 67.5% | -24.5% (active) | 48% | 30.9% | 37.5% | 62.7% | -25.5% (active) | 106% | 43.6% | 52.3% | 64.1% | 58.9% | 58.9% | 54.5% | 44.2% |
| C=C(C)[C@@H]1CC[C@]2(C(=O)N3CCN(C)CC3)CC[C@]3(C)[C@H](CC[C@@H]4[C@@]5(C)CC(=C/c6ccncc6)/C(=N/O)C(C)(C)[C@@H]5CC[C@]43C)[C@@H]12 | 78.1% | 88.4% | 75.1% | 96.8% | 69.5% | 56.7% | 69% | 73.9% | 74.6% | 80.8% | 77.1% | 34.4% | 87.4% | 65.7% | 71.9% | 63% | 91.6% | 83.6% | 85.8% | 94.5% |
| O=S(=O)(NCCNc1cc(-c2c(-c3cccc(O)c3)nc3sccn23)ccn1)c1ccc(C(F)(F)F)cc1 | 51.9% | 38.1% | 61.5% | 71.8% | 21.1% | 61.9% | 38.1% | 28.6% | 38.6% | 42.6% | 43.1% | 22.8% | 57.8% | 53.2% | 42.1% | 34.9% | 31.2% | 62.3% | 51.8% | 36.9% |
| COc1ccc(NC(=O)c2sc3nc(C)c(C(=O)/C=C/c4cccc(OC)c4)cc3c2N)cc1 | 54.6% | 71.8% | 18% | 61.8% | -7.38% (active) | 90.9% | 39.2% | 13.2% | 10.9% | 45.9% | 21.9% | 12.7% | 94.1% | 53.2% | -11.4% (active) | 34.4% | 26.9% | 71.2% | 87.9% | 70.3% |
| Cc1nc(-c2ccccc2)cc2c(O)c(C(=O)NN)[nH]c(=O)c12 | 103% | 104% | 92.7% | 107% | 106% | 85.6% | 94.3% | 102% | 108% | 117% | 115% | 104% | 229% | 102% | 101% | 96.2% | 111% | 100% | 118% | 101% |
| COc1cccc(/C=C/C(=O)c2cc3c(N)c(C(=O)Nc4ccccc4)sc3nc2C)c1 | 49.6% | 55.3% | 67.9% | 13.6% | -22.5% (active) | 64.4% | 7.06% (active) | 34.3% | -38.2% (active) | 67.6% | 12% | 13.3% | 68.6% | 17.1% | -74.6% (active) | 18.2% | 44.8% | -16% (active) | 71.8% | 29.9% |
| CCCCCCNC(=O)Oc1ccc(/C(=C(/C)Cc2ccc(OC)cc2)c2ccc(OCCCN(C)C)cc2)cc1 | 70.7% | 90.5% | 70.5% | 76% | -52.7% (active) | 25% | 36.4% | 31.9% | 44.5% | -84% (active) | 48.9% | -51.8% (active) | -51.2% (active) | 32.6% | 31.2% | 60.8% | 10.5% | 40.7% | -6.6% (active) | -63.9% (active) |
| CCOC(=O)c1cnc2ccccc2c1Cl | 96.9% | 99.2% | 122% | 99.6% | 93% | 70.4% | 92.1% | 104% | 94.3% | 96.2% | 98.3% | 116% | 126% | 85.4% | 127% | 99.5% | 107% | 85.9% | 109% | 92.2% |
| O=C1Nc2ccccc2/C1=C\c1nc(-c2ccccc2F)n2ccccc12 | 33.2% | -1.5% (active) | 26% | -1.47% (active) | -20.4% (active) | 40.4% | -23% (active) | 26.5% | -34.5% (active) | 72.8% | -26.7% (active) | 74.1% | 34.4% | 8.66% (active) | -42.7% (active) | 24.7% | 38.1% | -1.95% (active) | 45.7% | 53.4% |
| CC1(C)CC[C@]2(C(=O)O)CC[C@]3(C)C(=CC[C@@H]4[C@@]5(C)C/C(=C/O)C(=O)C(C)(C)[C@@H]5CC[C@]43C)[C@@H]2C1 | 22.2% | 96.2% | 62.2% | 73.1% | 83.6% | 89% | 25.2% | 89.4% | 84.3% | 74.9% | 85.2% | 32.2% | 89.9% | 111% | 93.7% | 57.2% | 79.9% | 29.2% | 91.6% | 79.1% |
| CCOC(=O)C(=Cc1cccc(Br)c1)C(=O)OCC | 17.7% | 45.2% | 65.5% | 85.1% | 68.2% | 12.9% | 23.9% | 41.8% | 47.4% | 46.6% | 4.57% (active) | 21.3% | 73.1% | 38.1% | 40.3% | 25.7% | 97% | 4.36% (active) | 35% | 32.9% |
| CCCCNC(=O)Oc1ccc(/C(=C(/CC)Cc2ccccc2)c2ccc(OCCN3CCCCCC3)cc2)cc1 | 57.4% | 83.4% | 85.4% | 74.8% | -59.8% (active) | 36% | 30.4% | 39.5% | 36.6% | -75% (active) | 49.9% | -24.8% (active) | -58.3% (active) | 43.3% | 16.7% | 61% | 91.9% | -30.2% (active) | 34.3% | -19.3% (active) |
| CCc1n(Cc2ccc3ccccc3c2)cc[n+]1Cc1ccc2ccccc2c1 | -14.6% (active) | 6.75% (active) | 44.3% | 11.9% | 5.54% (active) | -31.4% (active) | -25.4% (active) | 28.5% | 35.7% | -67.5% (active) | 23.8% | 8.91% (active) | -21.9% (active) | -18.9% (active) | 1.07% (active) | 12.5% | 6.3% (active) | 12.6% | -38.2% (active) | -9.48% (active) |
